Results on 40 compounds are retold here after PubChem BioAssay (Tox21).

Molecules are shown by their SMILES. Inconclusive results are not listed. Activity calls are given as the source filed them. Calls come from the whole dose curve.
% is set by controls: 0 for no effect and ±100 for the full control effect; potency is the fitted concentration of half-maximal effect.

The assay can be described thus: Nuclear factor erythroid 2-related factor 2/antioxidant responsive element (Nrf2/ARE) small molecule agonists: luciferase reporter gene qHTS assay in human keratinocytes (AID 1919969). Note: nearly all actives have a fitted effect of over 35% in size. Particulars: KeratinoSens HaCaT ARE-luciferase, luminescence, 24 h; series mostly up to 92.4 µM; activity, positive = activation: at the top concentration. From the text: National Center for Advancing Translational Sciences [NCATS]
Division of Preclinical Innovation [DPI]
U.S. Environmental Protection Agency [EPA]
National Institutes of Environmental Health Sciences [NIEHS]
National Toxicology Program [NTP]
U.S. Food and Drug Administration [FDA]
Oxidative stress has been implicated in the pathogenesis of a variety of diseases ranging from cancer to neurodegeneration. The antioxidant response element (ARE) signaling pathway plays an important role in the amelioration of oxidative stress. The KeratinoSens (Givaudan, Switzerland) is an in vitro test method which quantifies luciferase induction as a measure of activation of Keap1-Nrf2-antioxidationt/electrophile response element (ARE) dependant pathway in HaCaT human keratinocytes stably transfected with a selectable plasmid. The KeratinoSens assay is a cell-based assay with a reporter cell line to detect potential skin sensitizers by their ability to induce the Nrf2/ARE-response. The activation of the report gene under culture conditions can be detected by ONE-Glo Luciferase Assay System (Promega, Madison, WI). This cell line has been used to screen the Tox21 10K compound library to identify agonists that induce oxidative stress. The cytotoxicity of the Tox21 compound library against the KS-ARE cell line was tested in parallel by measuring the cell viability using CellTiter- Fluor assay system (Promega, Madison, WI) in the same wells.
HaCaT derived cell line KeratinoSens were dispensed at 1,500 cells/5uL/well in 1536-well white wall/solid bottom plates using a Multidrop Combi (ThermoFisher Scientific, Waltham, MA) dispenser. After the assay plates were incubated at 37 C/5% CO2 for 5 h, 23 nL of compounds dissolved in DMSO, positive controls or DMSO only was transferred to the assay plate by a pintool workstation (Kalypsys, San Diego, CA). The plates were incubated at 37 C/5% CO2 for 23 h, followed by addition of 1uL/well of CellTiter-Fluor reagent into the assay plates using a Flying Reagent Dispenser (Aurora Discovery, San Diego, CA) for cell viability readout that measures cytotoxicity. After 1 h incubation at 37 C/5% CO2 the fluorescence intensity was measured using a ViewLux (PerkinElmer, Shelton, CT) plate reader. Then 4uL/well of One-Glo were added using a Flying Reagent Dispenser. After the plates were incubated at room temperature for 30 min, the luminescence intensity in the assay plates was measured using ViewLux plate reader.
`COc1ccc2c(c1)c(CC(=O)OCC(=O)O)c(C)n2C(=O)c1ccc(Cl)cc1`: the “activity, positive = activation” value is -10% [at 42.5 µM] (inactive).

As for `O=C(Oc1ccccc1C(=O)O)c1ccccc1O`, the “activity, positive = activation” value is -2.73% [at 42.5 µM] (inactive).

As for `CC1CCc2c(N3CCC(O)CC3)c(F)cc3c(=O)c(C(=O)O)cn1c23` (stereo not given), the “activity, positive = activation” value is -0.485% [at 42.5 µM] (inactive).

Turning to `CCCCCC(C)N` (stereo not given), the “activity, positive = activation” value was 3.97% [at 42.5 µM] (inactive).

For `CCCCCCCC1CCCC1=O` (stereo not given), the “activity, positive = activation” value was 1.98% (inactive).

With `C[N+]1(C)CCCC(OC(=O)C(O)(c2ccccc2)c2ccccc2)C1` (stereo not given), the “activity, positive = activation” value is -0.185% [at 42.5 µM] (inactive).

For `CCCCCCC(=O)OCC`, the “activity, positive = activation” value is 0.313% (inactive).

As for `NC[C@H]1O[C@H](O[C@H]2[C@H](O[C@@H]3O[C@H](CO)[C@@H](O)[C@H]3O)C(O)[C@H](N)C[C@@H]2N)[C@H](N)[C@@H](O)[C@@H]1O` (stereo not given in full), the activity, positive = activation is -8.73% [at 8.39 µM] (inactive).

As to `CN=C(NC#N)NCCSCc1csc(N=C(N)N)n1`, the “activity, positive = activation” value was -4.77% [at 42.5 µM] (inactive).

Take `O=C(CCCN1CCC(O)(c2ccc(Br)cc2)CC1)c1ccc(F)cc1`: the “activity, positive = activation” value was -2.11% [at 42.5 µM] (inactive).

In the case of `CN(C)CCN(Cc1ccsc1)c1ccccn1`, the “activity, positive = activation” value was 7.07% [at 42.5 µM] (inactive).

Turning to `CCNC(=O)NCCCOc1cccc(CN2CCCCC2)c1`, the “activity, positive = activation” value was 0.555% [at 42.5 µM] (inactive).

`Cc1ccc2c(c1)c1c3n2CCNC3CCC1` (stereo not given): the “activity, positive = activation” value was 4.19% [at 42.5 µM] (inactive).

As to `CO[Si](CCCS)(OC)OC`, the “activity, positive = activation” value is -1.85% (inactive).

For `CN1CCN(C2=Nc3ccccc3Oc3ccc(Cl)cc32)CC1`, the “activity, positive = activation” value was 6.66% [at 42.5 µM] (inactive).

For `C=CC(OCC)OCC`, the “activity, positive = activation” value was -7.89% (inactive).

With `COc1ccc([C@@H]2Sc3ccccc3N(CCN(C)C)C(=O)[C@@H]2OC(C)=O)cc1`, the “activity, positive = activation” value is -10.4% [at 42.5 µM] (inactive).

Consider `CCOC(=O)CC(CC(=O)OCC)(OC(C)=O)C(=O)OCC`, for which the “activity, positive = activation” value is 16.3% (inactive).

For the compound `O=NN(CCCl)C(=O)NCCCl`, the “activity, positive = activation” value was 0.179% [at 42.5 µM] (inactive).

On to `O=C(O)c1cc(C(=O)O)c(C(=O)O)cc1C(=O)O`, for which the “activity, positive = activation” value is 1.57% (inactive).

Consider `CC1=C(C)C(=O)C(C(CCCCCC(=O)O)c2ccccc2)=C(C)C1=O` (stereo not given), for which the “activity, positive = activation” value was 4.66% [at 42.5 µM] (inactive).

As to `O=C(O)c1cccc(C(=O)O)n1`, the “activity, positive = activation” value is -5.22% (inactive).

As for `S=C(SSSSSSC(=S)N1CCCCC1)N1CCCCC1`, the activity, positive = activation is -39.1% [at 19 µM] (inactive).

`Cc1nc(C)nc(N2C[C@@H](C)N(c3ccnc([C@@H](C)O)n3)[C@@H](C)C2)n1`: the “activity, positive = activation” value is 1.16% [at 42.5 µM] (inactive).

Regarding `CC(C)CCCC(C)(C)O`, the “activity, positive = activation” value is -10.3% (inactive).

As to `COc1cc(C(=O)NS(=O)(=O)c2ccccc2C)ccc1Cc1cn(C)c2ccc(NC(=O)OC3CCCC3)cc12`, the “activity, positive = activation” value was -0.872% [at 42.5 µM] (inactive).

Regarding `OCc1ccccn1`, the “activity, positive = activation” value is 2.96% [at 42.5 µM] (inactive).

As for `Cc1cccc(CN2CCN(C(c3ccccc3)c3ccc(Cl)cc3)CC2)c1` (stereo not given), the “activity, positive = activation” value is -15.7% [at 42.5 µM] (inactive).

Turning to `CC(C)=CC(=O)C=C(C)C`, the “activity, positive = activation” value is -0.663% (inactive).

Turning to `CCn1nc(Cc2ccccc2)cc1C1CCN(C[C@H]2C[C@H](N(C)[C@@H](C(=O)O)C(C)C)C[C@@H]2c2cccc(F)c2)CC1`, the “activity, positive = activation” value is 11.5% (inactive).

Regarding `CO[Si](CCCNc1ccccc1)(OC)OC`, the “activity, positive = activation” value is 2.36% (inactive).

For the compound `C=CC1CO1` (stereo not given), the “activity, positive = activation” value is 7.07% (inactive).

As for `Clc1ccnc(Cl)n1`, the Potency was 69.6 µM (active).

Turning to `CC(C(=O)O)c1ccc(CC2CCCC2=O)cc1` (stereo not given), the “activity, positive = activation” value was -2.48% [at 42.5 µM] (inactive).

For the compound `CCN1CCN(c2cc3c(cc2F)c(=O)c(C(=O)O)cn3C2CC2)CC1`, the “activity, positive = activation” value is -8.33% [at 42.5 µM] (inactive).

Turning to `O=P(O)(O)C(O)(Cc1cccnc1)P(=O)(O)O`, the “activity, positive = activation” value is 1.09% [at 42.5 µM] (inactive).

Consider `Cc1cccc2sc(N)nc12`, for which the “activity, positive = activation” value is -1.53% (inactive).

As for `CC/C=C\CCOC(=O)c1ccccc1`, the “activity, positive = activation” value was 25.1% (inactive).

Turning to `Cc1ccc(NC(N)=O)cc1`, the “activity, positive = activation” value was -5.94% (inactive).

Take `COc1ccc2c(c1)C(=O)N(CCc1ccc(S(=O)(=O)NC(=O)NC3CCCCC3)cc1)C(=O)C2(C)C`: the “activity, positive = activation” value was -10.8% [at 42.5 µM] (inactive).
